Screening results: PubChem BioAssay, National Center for Advancing Translational Sciences (NCATS)
The list is not random: actives were taken first. Their share in the collection is about 19%.
IL-1B inflam inh – inhibitors of inflammasome signaling (IL-1 beta secretion); THP-1 LPS/ATP IL-1B secretion, AlphaLISA, 16 h; active compounds read low; activity change, % at 57.5 µM; actives 4.7% (n = 360,000); in the data active = activity change below about -50%; inconclusive = mostly about -30% to -49%; note: % is set by controls: 0 for no effect and ±100 for the full control effect
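THP-1 cells pretreated 1 hr with compounds (up to 57.5 uM final), then stimulated with LPS (250 ng/mL final) plus ATP (1.25 mM final); secreted IL-1B measured by AlphaLISA after 16 hr, decreased signal indicating inhibition.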
MCF10A rereplic – DNA re-replication induction in MCF 10a cells; MCF 10A DNA re-replication, Hoechst nuclear intensity, 48 h; Potency, µM (top dose mostly 46.1 µM), for inactives: at the highest dose activity, positive = re-replication, actives largely listed as activators; actives 2.9% (n = 350,000); AID 624296; note: potency is the fitted concentration of half-maximal effect; % of control where 0% means no effect; nearly all actives have a fitted effect of over 50% in size
DT40 TDP1 no CPT – qHTS for Inhibitors of human tyrosyl-DNA phosphodiesterase 1 (TDP1): qHTS in cells in absence of CPT; DT40 Tdp1-/- hTDP1 cells, no CPT, ATP luminescence, 48 h; Potency, µM (highest dose often 46.2 µM), for the others: at the top dose activity change, negative = growth inhibition, hits mostly inhibitors; actives 15% (n = 420,000); AID 686978, 2013; note: potency is the fitted concentration of half-maximal effect; % is set by controls: 0 for no effect and ±100 for the full control effect; nearly all actives have a fitted effect of over 55% in size
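Readout: luminescence from CellTiter-Glo after 30 min in the dark at RT. Cells: DT40 Tdp1-/- with stable hTDP1, 400/well. Exposure: compounds alone, ≥48 hr, 37 °C.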
BCR signal inh – chronic active BCR signaling inhibition | actives 0.05% (n = 340,000) | ABC-DLBCL IkBa-CBG/CBR reporter, luminescence ratio, 4 h | Potency, µM (top dose mostly 46.1 µM), for inactives: top-dose activity change, negative = inhibition, usual class: inhibitors | AID 493014; active = well fitted inhibition curve with a large enough effect in the signal ratio, with a control signal flat, not every such curve was filed as active; inconclusive = small, poorly fitted or top-dose-only effect, or effect the other way, or a change in a side signal; the % refers to the signal ratio;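 note: potency is the fitted concentration of half-maximal effect; plate controls were basal doxycycline-induced cells for no effect and cells given 10 µM MG132 for full effect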
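Compounds up to 46 uM were incubated four hours with TMD8 cells whose green CBG68 luciferase is fused to IkappaBalpha; red CBR luminescence normalised the signal, and concentration-effect curves were fitted to fusion, red and ratio data.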
DT40 TDP1 CPT – DT40-hTDP1 cell growth loss with CPT | chicken DT40 Tdp1-/-;hTDP1 cells + 20 nM CPT, ATP luminescence, 48 h | Potency, µM (titrated, usually from 46.2 µM), for the others: at the highest dose activity change, negative = growth inhibition, most hits filed as inhibitors | actives 12% (n = 420,000); note: potency is the fitted concentration of half-maximal effect; % is set by controls: 0 for no effect and ±100 for the full control effect; nearly all actives have a fitted effect of over 55% in size
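Chicken DT40 Tdp1-/- cells stably complemented with human TDP1 were seeded at 400 cells/well in medium containing 20 nM camptothecin, exposed to pin-transferred compounds, and grown at 37 °C for at least 48 hr. Viability was read as ATP luminescence.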
SW480 rerep – inducers of DNA re-replication in SW480 colon cancer cells; SW480 DNA re-replication, Hoechst DNA content imaging, 48 h; Potency, µM (top dose mostly 46.1 µM), without a hit: top-dose re-replication activation, most hits filed as activators; actives 1.8% (n = 340,000); AID 624297; note: potency is the fitted concentration of half-maximal effect; % of control where 0% means no effect; nearly all actives have a fitted effect of over 55% in size
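Per well, 250 cells were exposed to pinned compound for 48 hr. Nuclear DNA was visualised with Hoechst (40 min, 37 C) and total object intensity recorded by fluorescence scanning.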
An asterisk follows results filed as active; i = inactive; ? = inconclusive; / = no result shown; [ ] = another dose, or the depositor's remark. Unless noted, calls come from the whole dose curve; as a rule, active = well fitted curve in the direction sought with a large enough effect; inconclusive = small, poorly fitted or top-dose-only effect, or another doubt; inactive = no such curve, though single readings can be large; an effect the other way counts as inactive or inconclusive.

SMILES	IL-1B inflam inh	MCF10A rereplic	DT40 TDP1 no CPT	BCR signal inh	DT40 TDP1 CPT	SW480 rerep
COc1ccc(CNC(=O)C2CCCN(S(=O)(=O)c3ccc4c(c3)C(C)(C)C(=O)N4C)C2)cc1 (configuration not stated)	21	5%	?	0%	-14%	-6%
O=c1cc(CNc2cc(C(F)(F)F)cc(C(F)(F)F)c2)nc2sccn12	-71*	?	?	-1%	?	-1%
CCCNC(=O)Nc1nc(CC(=O)OCC)cs1	10	-1%	-4%	3%	-1%	-9%
Clc1ccccc1-c1cncnc1NCc1cccs1	/	/	-3%	/	-7%	/
COc1cc(OC)c(N(C)S(=O)(=O)c2cccc(C(=O)OCc3c(C)noc3C)c2)cc1Cl	61	2%	23µM*	-6%	?	-2%
O=C(NC(=S)NCCC1=CCCCC1)c1ccccc1Br	64	?	16µM*	?	?	3%
NS(=O)(=O)c1ccc(NC(=O)COC(=O)Cn2cnc3ccccc3c2=O)cc1	3	-1%	-14%	1%	-1%	-1%
CN(C)c1ccc(C2C3=C(CCCC3=O)OC3=C2C(=O)CCC3)cc1	7	7%	-2%	3%	-15%	3%
CCC1(c2ccccc2)NC(=O)N(CC(=O)Nc2ccc(N3CCCC3)cc2C)C1=O (configuration not stated)	-23	-1%	-25%	-27%	-3%	-4%
O=C(Nc1ccccc1)N(CCCN1CCOCC1)Cc1cc2cc3c(cc2[nH]c1=O)OCCO3	-26	7%	10µM*	?	?	-3%
Cc1cccc(C(=O)NCC2Cc3cc(F)cc(-c4cnccn4)c3O2)n1 (configuration not stated)	/	/	?	/	3%[9.04 µM]	/
CCCCOc1ccc(C(=O)NCC(=O)NC2CCN(Cc3ccccc3)CC2)cc1	-3	15%	?	1%	23µM*	9%
C[C@@H]1CC=C[C@H]2[C@H]1C(=O)N(Cc1ccccc1)[C@H]2c1ccc(-c2ccc(N(C)C)cc2)cc1F	0	?	12µM*	-1%	21µM*	?
Cc1ccc(F)cc1-c1cc2nc(NCCCN(C)C)n(C)c(=O)c2s1	-8	/	16µM*	/	23µM*	/
Cc1cccc(OCC(=O)Nc2ccc3c(c2)nc(CCN2CCN(c4ccccn4)CC2)n3C)c1	?	7%	18µM*	?	23µM*	?
CN(C)CCN=Cc1c(O)n(Cc2ccc3c(c2)OCO3)c(=O)c2ccccc12	-53*	-41%	-10%	-6%	-11%	-3%
Cc1ccc(NC(=O)Cn2c(=O)n(CCC(=O)NCc3ccccc3Cl)c(=O)c3ccccc32)c(C)c1	/	/	-1%	/	-6%	/
Cc1ncc(CO)c(/C=N/NC(=O)c2ccccc2Br)c1O	144	-3%	?	?	?	?
CC(C)(C)c1ccc(CN2CCN([C@H](c3ccccc3)c3ccc(Cl)cc3)CC2)cc1	/	?	/	/	/	15%
COc1ccccc1N=NNc1ccccc1OC	-12	/	?	/	?	/
COC(=O)c1cc(CN2CCN(c3ccccc3)CC2)ccc1O	31	2%	-7%	5%	3%	3%
COc1ccc(S(=O)Cc2ccc(C(=O)N3CCN(c4cccc(C)c4C)CC3)o2)cc1 (configuration not stated)	5	18%	0.92µM*	-8%	0.58µM*	?
O=C(NC1CCCc2ccccc21)c1cccc(F)c1 (configuration not stated)	10	-3%	-27%	/	-12%	-1%[1.84 µM]
Cc1cc2ncn(-c3ncnc4sc(C)c(C)c34)c2cc1C	1	-3%	?	-2%	-27%	-3%
CCOC(=O)N/N=C/c1cn(CCCOc2ccc(C)cc2)c2ccccc12	-12	10%	21µM*	-1%	?	?
SMILES	IL-1B inflam inh	MCF10A rereplic	DT40 TDP1 no CPT	BCR signal inh	DT40 TDP1 CPT	SW480 rerep
Cc1cccc(-n2ncc3c2CCCC3NC(=O)C2=CC(=O)CC(C)(C)O2)c1C (configuration not stated)	i	22%	8.2µM*	-4%	4.6µM*	-9%
O=C1CCCC2=C1C(c1ccc(Cl)cc1)n1c(s/c(=C\c3ccc4ccncc4c3)c1=O)=N2 (configuration not stated)	-1	11%	21µM*	0%	?	-4%
CN(C)c1ccc(NC(=O)Nc2nc(C(N)C3CCCCC3)cs2)cc1 (configuration not stated)	-60*	/	21µM*	/	18µM*	/
CCCCN(CC)C(=O)CCCn1c(=O)c2cccn2c2ccccc21	/	/	21µM*	/	?	/
C=CCn1c(=O)c2ccccc2n2c(SC(C)C(=O)Nc3nc(-c4ccccc4)cs3)nnc12 (configuration not stated)	-18	4%	3.7µM*	-2%	9.2µM*	-7%
CC1CCc2sc(C(=O)Nc3ccc(N4CCOCC4)cc3)cc2C1 (configuration not stated)	?	?	-27%	?	?	10%
CC(=NNc1ccc([N+](=O)[O-])cn1)c1ccc(N)cc1	?	-7%	?	/	?	-8%
COc1ccc(-c2cccc(C3CC=CC4C3C(=O)N(Cc3ccccc3)C4c3ccc(OC)c(Cl)c3)c2)cc1 (configuration not stated)	33	13%	13µM*	-1%	21µM*	-1%
O=C(CNc1cc(S(=O)(=O)N2CCOCC2)ccc1N1CCCC1)Nc1ccc(Cl)cc1	-19	?	18µM*	/	18µM*	-17%
C[C@@H]1CN([C@@H](C)CO)C(=O)CCCn2nncc2CO[C@H]1CN(C)C(=O)Nc1cccc(Oc2ccccn2)c1	-1	/	0%	/	-1%	/
c1ccc(CN2CCN(c3nc(NCc4ccco4)c4ccccc4n3)CC2)cc1	-64*	?	23µM*	?	?	?
CCOc1ccccc1NC(=O)CSc1nc2ccccc2c2nc(CCn3cncc3C)nn12	/	/	23µM*	-7%	?	/
COc1cc2[nH]c(C(=O)Nc3ccc4c(c3)OCCO4)cc2c(OC)c1OC	-91*	-13%	?	?	16µM*	-8%
CS(=O)(=O)NCCSc1cc(C(F)(F)F)nc2ccccc12	/	-8%	?	?	8%	13%
